In PubChem BioAssay AID493169 (National Center for Advancing Translational Sciences (NCATS), 2011):
Inconclusive results are not listed. Entries that show only a call come without a potency. Active and inactive are the calls of the source. Calls follow the shape of the dose curve; as a rule, active = well fitted inhibition curve with a large enough effect; inconclusive = small, poorly fitted or top-dose-only effect; inactive = flat fitted curve, though single readings scatter.

assay: CHOP2 Reporter Counterscreen Assay for Inhibitors of Ubiquitin-specific Protease USP2a; settings: purified enterokinase, fluorogenic substrate, 485/531 nm; series mostly up to 38.3 µM;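 also: activated enterokinase alone at 50 pM in a cell-free format rather than USP2a or CHOP2; nearly all actives have a fitted effect of over 55% in size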
How it was run: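 Fluorescence (485/531 nm) read 10 min after adding 25nM reporter substrate to 50 pM activated EK preincubated 30 min RT with compound; Tris pH 8.0/CaCl2/CHAPS buffer. Data normalized to buffer-alone inhibition; concentration-response curves fitted.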
Potency is read from the fitted curve at half-maximal effect.

Row | SMILES | Potency
1 | O=C(OCC1OC(n2ncc(=O)[nH]c2=O)C(OC(=O)c2ccccc2)C1OC(=O)c1ccccc1)c1ccccc1 (stereo not given) | 7.94 µM (active)
2 | Cc1ccc(N2CN=c3s/c(=C\c4cccnc4)c(=O)n3C2)cc1 | inactive
3 | CCc1sc(/C=C(/C#N)C(N)=S)cc1[N+](=O)[O-] | inactive
4 | Nc1cc(N)nc(SCC(=O)N2CCCCC2)n1 | inactive
5 | O=c1/c(=C/c2ccco2)sc2n1CN(c1cccc(Br)c1)CN=2 | inactive
6 | C=CCn1c(Br)nc2c1c(=O)n(C)c(=O)n2C | inactive
7 | CC(C)c1ccc(CCNC(=O)c2ccc([N+](=O)[O-])cc2)cc1 | inactive
8 | CCOc1ccc(Cn2c(=O)sc3ccccc32)cc1OC | inactive
9 | CC(C)C(=O)Nc1ccc(C(=O)N2CCCCCC2)cc1 | inactive
10 | CCCCC1CCC(C(=O)Nc2ccc(S(=O)(=O)Nc3nccs3)cc2)CC1 (stereo not given) | inactive
11 | CCNc1sc(C(=O)c2cccs2)c(N)c1-c1nc2ccccc2s1 | inactive
12 | CC1=NN(c2ccc(C(=O)O)cc2)C(=O)/C1=C\c1ccc(OC(=O)c2cccs2)cc1 | 3.55 µM (active)
13 | O=C(Nc1cccc(C(F)(F)F)c1)/C(=C\c1ccco1)NC(=O)c1cccs1 | inactive
14 | O=C(c1cccc(F)c1)N1CCN(S(=O)(=O)c2ccccc2)CC1 | inactive
15 | Cn1c2ccccc2c2nnc(SC3CCOC3=O)nc21 (stereo not given) | inactive
16 | COc1cccc(-c2csc3nnc(SCC(=O)NCc4cccs4)n23)c1 | inactive
17 | CCOc1ccccc1C(=O)NC1CC2CCCC(C1)N2C1CC1 (stereo not given) | inactive
18 | CC1CCN(CC(O)COc2cccc(F)c2)CC1 (stereo not given) | inactive
19 | O=C(CC1Oc2ccccc2NC1=O)NCc1ccc(Cl)cc1 (stereo not given) | inactive
20 | N=C1/C(=C\c2ccc(-c3cccc(Cl)c3)o2)C(=O)N=C2SC=C(c3ccccc3)N12 | inactive

Row | SMILES | Potency
21 | CC(C)c1ccc(Nc2nnc(SCC(=O)c3nnc(-c4ccccc4)o3)s2)cc1 | 5.01 µM (active)
22 | COc1ccc(S(=O)(=O)N2CCCC2C(=O)NCc2cccs2)cc1 (stereo not given) | inactive
23 | COc1ccc(/C=C(\NC(=O)c2ccc(OC)c(OC)c2)C(=O)N2CCN(C)CC2)cc1 | inactive
24 | CCOC(=O)C1CCN(CC(O)COc2ccc(C(C)(C)C)cc2)CC1 (stereo not given) | inactive
25 | CCCOc1ccc(/C=C2\SC(=S)N(CC3CCCO3)C2=O)cc1 (stereo not given) | inactive
26 | CCCn1c(N2CCN(Cc3cccc(C)c3)CC2)nc2c1c(=O)[nH]c(=O)n2C | inactive
27 | CCCc1nc(SCC(N)=O)[nH]c(=O)c1CC | inactive
28 | Cc1ccc(S(=O)(=O)Nc2ccccc2-c2ccccc2NS(=O)(=O)c2ccc(C)cc2)cc1 | inactive
29 | COC(=O)c1[nH]c2cc(OC)ccc2c1N | inactive
30 | CC(C)Cn1c(SCC(N)=O)nnc1-c1cccc(S(=O)(=O)N2CCOCC2)c1 | inactive
31 | Cc1cccc(N=C2NC(=O)/C(=C/C=C/c3ccco3)S2)c1 | 10 µM (active)
32 | Cc1ccc2[nH]c(C)c(CCNC(=O)c3cc4cc([N+](=O)[O-])ccc4oc3=O)c2c1 | inactive
33 | C#CCOCCOCCOCCNc1nc(N2CCN(C(=O)CCCCCCCCCCNC(=O)[C@H]([C@@H](C)CC)n3cc(CCCCCN)nn3)CC2)nc(N2CCN(C(=O)CCCCCCCCCCNC(=O)[C@H]([C@@H](C)CC)n3cc(CCCCN=C(N)N)nn3)CC2)n1 | 2.24 µM (active)
34 | C#CCOCCOCCOCCNc1nc(N2CCN(C(=O)CCCCCCCCCCNC(=O)[C@@H](CCSC)n3cc(CCO)nn3)CC2)nc(N2CCN(C(=O)CCCCCCCCCCNC(=O)[C@H](CCCN=C(N)N)n3cc(C[C@@H](C)CC)nn3)CC2)n1 | 2.51 µM (active)
35 | COc1ccc(-c2cc(C(F)(F)F)nc(S(C)(=O)=O)n2)cc1 | inactive
36 | O=C(Nc1nnc(SCCC2OCCO2)s1)C1CC(=O)N(c2ccc(F)cc2)C1 (stereo not given) | 11.2 µM (active)
37 | COc1cccc(OC)c1-c1nn2c(-c3cc(-c4ccccc4)n[nH]3)nnc2s1 | 5.62 µM (active)
38 | COc1ccc(-c2noc(CSc3nnc(Cc4ccccc4)n3-c3ccc(Cl)cc3)n2)cc1 | inactive
39 | CCCCCCCCCS(=O)(=O)N/N=C/c1cccc([N+](=O)[O-])c1 | inactive
40 | O=C1N=c2ccccc2=C1c1sc(Nc2ccc(O)cc2)nc1O | 8.91 µM (active)
